Compounds with a hit are over-represented: about 0.9% of the library has one in this group of screens.
A647 autofl: compound autofluorescence in A647 spectral region. Compound fluorescence, A647 channel (570/671 nm), Tris buffer. max dye-equivalent concentration, M. 59,000 tested, under 10 active. AID 592
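Compounds pinned into 100 mM Tris pH 8.0, 15 min at room temperature, then read with 570 nm excitation/671 nm emission filters. Fluorescence normalized to an on-plate six-point Alexa 647 standard curve, giving dye-equivalent concentration per compound concentration.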
Fluorescein fluor: fluorescein region autofluorescence; AID 593; 0.91% of 59,000 active; Compound autofluorescence, 480/540 nm, fluorescein-equivalent; hits give high values; max fluorescein-equivalent concentration, M; in the data active = max fluorescein-equivalent concentration above about 10 nM; inconclusive = between about 1.1 nM and that limit
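Library compounds, added at multiple concentrations to pH 8.0 Tris buffer (100 mM), incubate 15 min at room temperature before CCD imaging at 480 nm excitation and 540 nm emission.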
TexasRed autofl: Texas Red region autofluorescence; Compound fluorescence, Texas Red channel, 547/618 nm; hits give high values; max dye-equivalent concentration, M; 0.06% of 59,000 active; AID 587; in the data active = max dye-equivalent concentration above about 10 nM; inconclusive = between about 1.1 nM and that limit
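Compound fluorescence was read after 15 min at room temperature in 100 mM Tris, pH 8.0, using 547 nm excitation and 618 nm emission across a concentration series. It was expressed as Texas Red dye-equivalent concentration from an on-plate standard curve.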
Rhodamine fluor: rhodamine region autofluorescence | Rhodamine-region fluorescence, 547/598 nm, Tris buffer; hits give high values | max dye-equivalent concentration, M | 0.05% of 59,000 active | AID 594; in the data active = max dye-equivalent concentration above about 11 nM; inconclusive = between about 1.1 nM and that limit
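Compounds in 100 mM Tris buffer, pH 8.0, were incubated 15 min at room temperature, then read at 547 nm excitation and 598 nm emission. Fluorescence was normalized against a per-plate six-point rhodamine standard curve as dye-equivalent concentration.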
A488 autofl: compound fluoresces in the A488 spectral region | compound autofluorescence, A488 spectral region, dye equivalency; Compound Type: qHTS ECL - MLSMR | max dye equivalency, M | 0.1% of 59,000 active | AID 591
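Compound autofluorescence was read in 100 mM Tris pH 8.0 after 15 min at room temperature, ex 480 nm/em 540 nm. Intensities were converted to A488 dye-equivalent concentration using an on-plate six-point A488 standard curve.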
Resorufin autofl: compounds fluorescent in resorufin spectral region | Compound fluorescence, resorufin region 547/598 nm, buffer; hits give high values | max dye-equivalent concentration, M | 0.04% of 59,000 active | AID 588
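Read-out: intrinsic compound fluorescence at ex 547/em 598 nm after 15 min at RT in pH 8.0 Tris (100 mM). Values expressed as resorufin-equivalent concentration from per-plate standard series.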
Numbers stand for hits; n = inactive; u = inconclusive; ! = not confirmed by another sample. Unless noted, no rule for the calls is given here.

SMILES	A647 autofl	Fluorescein fluor	TexasRed autofl	Rhodamine fluor	A488 autofl	Resorufin autofl
CCCN1CCCc2cc(CN)ccc21	n	3.28e-08M	n	n	u	n
CCOn1c(=O)c(-c2ccc(OC)cc2)[n+]([O-])c2ccccc21	n	n	n	n	n	n
CCOc1ccc(C2C=C(c3ccc(C)cc3)Nc3nnnn32)cc1 (configuration not stated)	n	u	n	n	n	n
Cc1c(C2Nc3ccccc3NC3=C2C(=O)CC(C)(C)C3)cnn1C (configuration not stated)	n	1.11e-08M!	n	n	n	n
O=C(O)CCC/C=C\C[C@H]1[C@@H](/C=C\[C@@H](O)C2Cc3ccccc3C2)[C@H](F)C[C@H]1O	n	n	n	n	n	n
CCN(CC)CC[n+]1ccc2c(C)c3[nH]c4ccccc4c3c(C)c2c1	n	1.7e-08M	n	n	n	n
O=c1c(-c2ccccc2)[n+]([O-])c2ccccc2n1O	n	1.73e-08M	n	n	n	n
CCN(CC)c1ccc2c(c1)oc(=O)c1c(Cl)cc(=O)oc12	n	4.78e-07M	n	n	2.5e-08M	n
CC(C)C1=CC2=CC[C@H]3[C@@](C)(CCC[C@]3(C)C(=O)O)[C@@H]2CC1	n	n	n	n	n	n
COC(=O)C(C#N)c1nc2ccccc2nc1N1CCCC1 (configuration not stated)	n	n	n	n	n	n
CCCCCCOC(=O)C(C#N)c1nc2ccccc2nc1N1CCCCC1 (configuration not stated)	n	1.02e-08M	n	n	n	n
CN1CCc2c(cc(O)c(O)c2Cl)[C@H](c2cccc(Cl)c2)C1	n	u	n	n	n	n
C=CCNC(=O)C(C#N)c1nc2ccccc2nc1N1CCCCCC1 (configuration not stated)	n	1.26e-08M	n	n	n	n
O=C(O)CC[C@@H](NC(=O)c1ccccc1C(=O)O)C(=O)O	n	u	n	n	n	n
CCCCCCNC(=O)C(C#N)c1nc2ccccc2nc1N1CCCC1 (configuration not stated)	n	8.01e-07M	n	n	4.11e-08M	n
CN1CCc2c(sc3c2C(=O)NC(c2cccs2)N3)C1 (configuration not stated)	n	1.81e-08M	u	n	n	n
COc1cc2nc(N3CC=[N+](C(=O)c4ccco4)CC3)nc(N)c2cc1OC	n	n	n	n	n	n
Cc1cccc(OCC(=O)NCC(=O)n2nc(C)cc2C)c1	n	1.2e-08M	n	n	n	n
COc1cc(C2C3CN(C)CC=C3C(C#N)=C(N)C2(C#N)C#N)ccc1OC(C)C (configuration not stated)	n	3.61e-08M	n	n	u	n
COc1cc(C2C3=C(CC(C)(C)CC3=O)Nc3c2c(=O)[nH]c(=O)n3Cc2ccccc2)ccc1O (configuration not stated)	n	u	n	n	n	n
CCN1C(=O)c2cccc3c(NC(=O)c4ccc5c(c4)OCCO5)ccc1c23	n	5.54e-08M	n	n	u	n
CC(C)c1ccc2c(c1)CC[C@@H]1[C@@](C)(CN)CCC[C@@]21C	n	1.16e-08M	n	n	n	n
O=S(=O)(CCn1cccc1)CCn1cccc1	n	1.01e-08M	n	n	n	n
O=C1C=CC2=C3c4cc(O)c(O)cc4C[C@@]3(O)COC2=C1O	n	u	u	n	n	n
CCOc1ccc(C2C=C(c3ccc(C)cc3)Nc3ncnn32)cc1 (configuration not stated)	n	1.49e-08M	u	n	n	n
SMILES	A647 autofl	Fluorescein fluor	TexasRed autofl	Rhodamine fluor	A488 autofl	Resorufin autofl
N[C@H](Cc1ccc(F)cc1)C(=O)O	n	u	n	n	n	n
CN1CCc2c(sc3c2C(=O)NC(c2ccccn2)N3)C1 (configuration not stated)	n	5.6e-08M	1.2e-08M	u	u	u
CCCCCNC(=O)C(C#N)c1nc2ccccc2nc1N1CCCC1 (configuration not stated)	n	5.52e-07M	n	n	2.89e-08M	n
CCCCOC(=O)C(C#N)c1nc2ccccc2nc1N1CCOCC1 (configuration not stated)	n	2.89e-08M	n	n	u	n
COc1ccc([C@@H]2CC(=O)c3c(O)cc(O[C@@H]4O[C@@H](CO[C@@H]5O[C@@H](C)[C@@H](O)[C@@H](O)[C@H]5O)[C@@H](O)[C@@H](O)[C@H]4O)cc3O2)cc1O	n	u	n	n	n	n
C=C1CC[C@H]2C(C)(C)[C@H](O)CC[C@]2(C)[C@@H]1COc1ccc2ccc(=O)oc2c1	n	n	n	n	n	n
COc1ccc2nc(N3CCC(C)CC3)c(C#N)cc2c1	n	u	n	n	n	n
CCOc1cccc2cc(C(=O)N3CCc4ccccc43)c(=O)oc12	n	u	2.29e-08M	1.13e-08M	n	u
O=[n+]1c2c(n([O-])c3cc(F)c(N4CCCC4)cc31)CCC2	n	1.71e-07M	u	u	u	u
COc1cccc(Nc2ncc3nc(-c4ccccc4)c(=O)n(C[C@H]4CCCO4)c3n2)c1	n	1.14e-08M	n	n	n	n
C[C@H]1[C@H](C)CC[C@]2(C(=O)O)CC[C@]3(C)C(=CC[C@@H]4[C@]5(C)C[C@H](O)[C@@H](O)[C@@](C)(CO)[C@@H]5[C@H](O)C[C@@]43C)[C@H]12	n	u	n	n	n	n
CC[C@]1(O)C[C@H]2CN(CCc3c([nH]c4ccccc34)[C@](C(=O)OC)(c3cc4c(cc3OC)N(C)[C@@H]3[C@](O)(C(=O)OC)[C@H](OC(C)=O)[C@]5(CC)C=CCN6CC[C@]43[C@@H]65)C2)C1	n	u	n	n	n	n
CCOC(=O)COn1c(=O)c(-c2cccs2)[n+]([O-])c2ccccc21	n	1.29e-08M	n	n	n	n
CCOc1cc(C2C(C#N)=C(N)OC(C)=C2C(C)=O)cc(Br)c1O (configuration not stated)	n	1.92e-07M	n	n	1.24e-08M	n
COc1cccc2cc(C(=O)N3CCc4ccccc43)c(=O)oc12	n	n	n	n	n	n
N#CC(c1nc2ccccc2nc1N1CCCC1)S(=O)(=O)c1cccs1 (configuration not stated)	n	1.69e-08M	n	n	n	n
CCc1cc2c(=O)c(-c3ccc4c(c3)OCCO4)coc2cc1OC(=O)c1ccco1	n	n	n	n	n	n
NC1=C2NC=N[C@@H]2N(C/C=C\c2ccccc2)C=N1	n	n	n	n	n	n
Cc1ccc(C(C)C)c(OCC(O)CN2CCOCC2)c1 (configuration not stated)	n	u	n	n	n	n
CC(=O)O[C@@H]1C[C@]2(C)[C@H](C[C@@H](O)[C@H]3[C@@]4(C)CC[C@@H](O)[C@@H](C)[C@@H]4CC[C@@]32C)/C1=C(\CCC=C(C)C)C(=O)O	n	n	n	n	n	n
Cn1c(CN2CCOCC2)c(C#N)c2ccccc21	n	u	n	n	n	n

Source: PubChem BioAssay
